An excerpt weighted towards active compounds, which were near 1.5% of everything screened.
TDP1 inh – qHTS Assay for Inhibitors of Tyrosyl-DNA Phosphodiesterase (TDP1); recombinant TDP1, AlphaScreen DNA substrate cleavage; Potency, µM (highest dose often 130 µM), inactives show at the top dose activity change, negative = inhibition, most hits filed as inhibitors; 350,000 compounds, 0.28% hits; AID 485290, 2010; Tyrosyl-DNA phosphodiesterase 1 (Homo sapiens), Q9NUW8; note: potency is the fitted concentration of half-maximal effect; nearly all actives have a fitted effect of over 40% in size
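Enzyme-compound mixtures sat 15 min at room temperature, followed by a 5 min reaction with 15 nM final substrate and 10 min with AlphaScreen beads. Recombinant human Tdp1 was used at 1 nM final.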
PI5P4Ka inh – qHTS for Inhibitors of phosphatidylinositol 5-phosphate 4-kinase (PI5P4K) | max response, % | PI5P4Kalpha enzyme, ADP-Glo luminescence, 60 min; hits give low values | 330,000 compounds, 1.2% hits; active = max response of -50% or lower; inconclusive = between -30% and -50%; inactive = -30% or higher; note: value at the top dose of about 77 µM
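Controls without substrate or without enzyme flank wells where PI5P4Kalpha converts substrate using 5 microM ATP (final). Incubation lasts 60 minutes at room temperature; ADP formed is read by ADP-Glo luminescence.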
FEN1 inh – qHTS Assay for the Inhibitors of Human Flap endonuclease 1 (FEN1). P39748. Recombinant FEN1 flap cleavage, fluorescence, 15 min. Potency, µM (series often up to 114 µM), for inactives: at the top dose activity change, negative = inhibition, hits mostly inhibitors. 390,000 compounds, 0.35% hits; note: potency is the fitted concentration of half-maximal effect; nearly all actives have a fitted effect of over 65% in size
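Steps: FEN1 (10 nM) dispensed; compound added by pin tool; 15 min at room temperature; substrate added to 50 nM final; reads at 0 min and 15 min; data normalized and fitted (four-parameter Hill).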
Tb PFK block – qHTS Assay to Find Inhibitors of T. brucei phosphofructokinase; ATP-dependent 6-phosphofructokinase (Trypanosoma brucei brucei), O15648; T. brucei PFK, ADP-Glo luminescence; Potency, µM (titrated, usually from 57.5 µM), for inactives: top-dose activity, negative = inhibition, actives largely listed as inhibitors; 330,000 compounds, 0.17% hits;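 note: potency is the fitted concentration of half-maximal effect; 0% = uninhibited 1x PFK enzyme wells and -100% = no-enzyme wells; nearly all actives have a fitted effect of over 60% in size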
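In TEA buffer at pH 8.0 with 5 mM MgCl2, enzyme (1.25 nM) converted F6P (0.5 mM) and ATP (0.1 mM) for 45 min at room temperature. ADP product was read by luciferase luminescence.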
Tb PGK inh – qHTS Assay to Find Inhibitors of Phosphoglycerate Kinase. Phosphoglycerate kinase, glycosomal (Trypanosoma brucei brucei), P07378. PGK/GAPDH coupled, Kinase-Glo luminescence, 60 min. Potency, µM (doses to about 57.5 µM), without a hit: at the top dose activity change, negative = inhibition, hits mostly inhibitors. 380,000 compounds, 0.043% hits. AID 602233, 2012; note: potency is the fitted concentration of half-maximal effect; nearly all actives have a fitted effect of over 60% in size
Target sequence (P07378 whole entry, looked up): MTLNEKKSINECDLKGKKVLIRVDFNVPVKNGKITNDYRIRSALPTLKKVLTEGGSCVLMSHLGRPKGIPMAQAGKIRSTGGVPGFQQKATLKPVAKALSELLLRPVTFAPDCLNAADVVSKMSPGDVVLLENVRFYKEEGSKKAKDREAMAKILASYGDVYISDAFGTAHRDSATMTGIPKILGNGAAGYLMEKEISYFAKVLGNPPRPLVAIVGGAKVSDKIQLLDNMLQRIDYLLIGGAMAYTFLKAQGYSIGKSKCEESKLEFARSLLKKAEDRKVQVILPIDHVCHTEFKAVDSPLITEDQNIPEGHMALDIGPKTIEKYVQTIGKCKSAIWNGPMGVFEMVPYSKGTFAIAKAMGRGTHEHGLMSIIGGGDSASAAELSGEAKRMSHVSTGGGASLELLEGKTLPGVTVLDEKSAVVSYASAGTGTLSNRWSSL
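Luminescent ATP detection (Kinase-Glo Plus) follows a 60-minute room-temperature incubation, with wells lacking PGK as controls. Buffer: 100 mM TEA (pH 7.6), 5 mM MgCl2, 0.01% Tween-20. Coupling enzyme GAPDH (100 nM final) supplies unstable 1,3-BPG in-well.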
WRN inhibitor – qHTS for Inhibitors of WRN Helicase. AID 651768, 2012. Bifunctional 3'-5' exonuclease/ATP-dependent helicase WRN (Homo sapiens), Q14191. Potency, µM (doses to about 114 µM), inactives show at the top dose activity change, negative = inhibition, most hits filed as inhibitors. WRN helicase unwinding, fluorescent forked duplex, kinetic. 360,000 compounds, 0.46% hits; note: potency is the fitted concentration of half-maximal effect; nearly all actives have a fitted effect of over 55% in size
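Fluorescence dequenching readout, ex 525 nm/em 598 nm, kinetic mode: forked duplex DNA (100 nM final) with adjacent fluorophore and quencher unwound by WRN (20 nM final) with 2 mM ATP. Compound preincubation 15 min, room temperature.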
ADP-Glo interf – qHTS for Inhibitors of PI5P4K: ADP-Glo counter assay | Potency, µM (top dose mostly 76.9 µM), without a hit: at the top dose activity change, negative = inhibition, actives largely listed as inhibitors | 1,100 tested, under 10 active | shares compounds with PI5P4Ka inh | ADP-Glo detection counter-screen, luciferase luminescence, no enzyme
Active calls of the source: *; i = inactive; ? = inconclusive; . = not tested or not shown; [ ] = remark or other dose. Unless noted, calls come from the whole dose curve; as a rule, active = well fitted curve in the direction sought with a large enough effect; inconclusive = small, poorly fitted or top-dose-only effect, or another doubt; inactive = no such curve, though single readings can be large; an effect the other way counts as inactive or inconclusive. Unless noted, % is set by controls: 0 for no effect and ±100 for the full control effect.

SMILES	TDP1 inh	PI5P4Ka inh	FEN1 inh	Tb PFK block	Tb PGK inh	WRN inhibitor	ADP-Glo interf
O=C(CSc1nc(=O)n2cc(Cl)ccc2n1)Nc1ccc2c(c1)OCO2	.	?	?	0%	-13%	-29%	.
Cc1ccc(NC(=O)c2cc3c([nH]c2=O)CC(C)(C)CC3=O)cc1	.	.	-9%	.	.	.	.
O=C(C[n+]1c(Cl)cc(Cl)c2ccccc21)c1ccccc1	.	.	-22%	.	.	.	.
CN(C)c1ccc(/C=C2\c3ccccc3-c3ccc(N(C)C)cc32)cc1	.	.	-10%	.	.	.	.
CN1CCc2c(sc(NC(=O)c3cc4cc([N+](=O)[O-])ccc4s3)c2C(N)=O)C1	0%	.	.	5%	.	.	.
COc1cc(OC)cc(-c2nnc(NC(=O)CCS(=O)(=O)c3ccc(C)cc3)o2)c1	3%	-50*	-13%	2%	2%	-4%	2%
COC(=O)c1c(NC(=O)COC(=O)[C@@H](NS(=O)(=O)c2cccc(Cl)c2)C(C)C)sc2c1CCC2	8%	-11	1%	-1%	3%	-16%	.
COc1cccc(CNC(=O)Cc2ccc(NC(=O)C3=C(C)OCCS3)cc2)c1	0%	-53*	-9%	-8%	-5%	-16%	-2%
CCOc1ccc(/C=C2/SC(=S)N(C(C(=O)O)c3ccccc3)C2=O)cc1OCC (centres undefined)	10%	-4	-2%	-1%	-6%	-16%	.
COc1ccc(CN2C(=O)c3cccnc3C2=O)cc1S(=O)(=O)NCc1ccco1	1%	1	0%	0%	-10%	-6%	.
Cc1nc(N2CCC(C)CC2)c2c(C)c(C(=O)Nc3ccc4c(c3)OCCO4)sc2n1	0%	10	17%	-2%	5%	-5%	.
COc1cccc(NC(=O)CN(C)C(=O)c2cc3c(s2)CCC3)c1	.	-71*	-12%	-6%	-12%	?	-3%
c1ccc(CC[n+]2ccncc2)cc1	.	.	7%	.	.	.	.
CCOc1ccc(C(=O)c2cc3ccc(O)cc3oc2=O)cc1	0%	-67*	-5%	-3%	-9%	-2%	0%
O=C(NC1CC1)c1ccc(NC(=O)C2CCC2)cc1	.	-51*	?	.	-9%	-1%	-4%
COCc1ccc2oc(C(=O)O)cc2c1	0%	-68*	21%	-2%	i	?	0%
C[C@@H](c1ccccc1)N1C(=O)[C@H]2[C@H]3[C@H](O)[C@H](O)C/C(=N/NC(=O)OCc4ccccc4)[C@@H]3CC[C@@H]2C1=O	11%[21 µM]	.	.	.	.	.	.
Cc1cc(C)c2c(N)c(C(=O)Nc3c(C)n(C)n(-c4ccccc4)c3=O)sc2n1	3%[56.1 µM]	0	17%	1%	4%	-8%	0%
O=c1cc(-c2cccc(O)c2)oc2c(O)c(O)ccc12	-6%[56.1 µM]	.	.	.	.	.	.
COC(=O)c1cc(OC)c(OC)cc1NC(=O)Nc1ccccc1F	6%	2	5%	4%	4%	4%	.
Cc1c(Cl)cccc1NC(=O)Cn1nnc(C(=O)NCc2cccs2)c1N	2%	?	3%	-3%	-9%	?	-7%
CCCCCNC(=O)C(c1cc2ccccc2o1)n1c(=O)c(-c2ccco2)nc2ccccc21 (centres undefined)	.	-108*	.	.	.	?	-7%
O=S1(=O)N=C(Oc2ccccc2Cl)c2ccccc21	0%	.	.	.	.	.	.
COc1ccccc1NS(=O)(=O)c1ccc(C(=O)OCC(=O)NCc2ccco2)cc1	2%	-60*	-4%	-26%	-3%	-25%	-4%
Cc1ccc(C)c(NC(=O)CSc2sc3c(O)cc(=O)[nH]c3c2C#N)c1	-15%	-64*	-22%	-3%	-5%	-21%[57.1 µM]	3%
SMILES	TDP1 inh	PI5P4Ka inh	FEN1 inh	Tb PFK block	Tb PGK inh	WRN inhibitor	ADP-Glo interf
COc1ccccc1NC(=O)CSc1sc2c(O)cc(=O)[nH]c2c1C#N	3%	-66*	50µM*	4%	-13%	50µM*	-5%
COc1cc(F)c(S(=O)(=O)N2CCN(S(=O)(=O)c3cccc(N)c3)CC2)c(F)c1	1%	.	.	.	.	.	.
O=C(CCc1nc2ccccc2c(=O)[nH]1)NCc1ccco1	3%	3	0%	2%	1%	1%	.
Cc1ccc(S(=O)c2ccc(NC(=O)C3CC3)cc2C#N)cc1 (centres undefined)	-2%	-63*	-5%	1%	-7%	-8%	-6%
COc1ccc(NC(=O)CSc2nc(-c3ccco3)nc3cc(=O)[nH]n23)cc1Cl	50µM*	-56*	-18%	1%	-4%	-8%[11.6 µM]	-3%
CCSc1ncc(Cl)c(C(=O)Nc2sc3c(c2C(=O)OC)CCCC3)n1	.	.	14%	.	.	.	.
CC(NC(=O)CN1c2cccc3cccc(c23)S1(=O)=O)c1ccc(S(N)(=O)=O)cc1 (centres undefined)	.	-55*	-14%	-20%	-1%	?	2%
CC1Cc2ccccc2N1C(=O)COC(=O)CCc1nc2ccccc2c(=O)[nH]1 (centres undefined)	-2%	-51*	-1%	2%	-3%	-12%	-3%
CCc1ccc(CNC(=O)Cc2ccc(NC(=O)C3=C(C)OCCS3)cc2)cc1	-17%	-63*	5%	?	?	-7%[11.6 µM]	5%
C[C@@H]1[C@H](c2ccccc2)OCCS(=O)(=O)N1Cc1ccccc1Br	.	.	-25%	.	.	.	.
O=C(CNC(=O)c1ccc(-c2ccccc2)cc1)OC(C(=O)Nc1cc(C(F)(F)F)ccc1Cl)c1ccccc1 (centres undefined)	1%	.	.	.	.	.	.
Fc1ccc(/C=C/c2ccc3ccccc3n2)cc1	.	.	-7%	.	.	.	.
O=C(Nc1ccc2nc(-c3ccco3)c(-c3ccco3)nc2c1)N1CCN(c2ccccn2)CC1	0%	-91*	?	?	-8%	18µM*	0%
Cc1ccc(/C=C/C(=O)Nc2nccs2)o1	3%	-5	-2%	-8%	11%	3%	.
COc1ccc(NC(=O)CSc2sc3c(O)cc(=O)[nH]c3c2C#N)c(OC)c1	?	-65*	32µM*	?	-9%	?	-8%

Compound activity from PubChem.
